Experimental data taken from the supplement of paper PMC10981050.
Values joined by “and” are separate entries in the source; they are usually repeats but may differ in a detail not shown here. Identical values can stand only once. Counter-ions that a name gives are not always drawn.

Key:
Experiment in all cases: cell viability relative to vehicle control; higher = less cytotoxic
Details in all cases: 10 µM
K562 = tested on: K562
In short: (§1)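 Each screen used CRISPR-edited mutant and wild-type clones from four leukaemia lines. Compounds were acoustically dispensed at a single 10 µM dose, and CellTiter-Glo luminescence was read after 48 h with the supernatant first removed. Viability was analysed in Genedata Screener and given as percent of the on-plate vehicle control.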

MARIMO = tested on: MARIMO
In short: as §1

MOLM14 = tested on: MOLM14
In short: as §1

OCI-AML2 = tested on: OCI-AML2
In short: as §1

Row | SMILES | cell viability (K562; SRSF2 genotype: SRSF2 P95H/wt) | cell viability (K562; SRSF2 genotype: SRSF2 wt/wt) | cell viability (MARIMO; SRSF2 genotype: SRSF2 P95H/wt) | cell viability (MARIMO; SRSF2 genotype: SRSF2 wt/wt) | cell viability (MOLM14; SRSF2 genotype: SRSF2 P95H/wt) | cell viability (MOLM14; SRSF2 genotype: SRSF2 wt/wt) | cell viability (OCI-AML2; SRSF2 genotype: P95H/wt) | cell viability (OCI-AML2; SRSF2 genotype: wt/wt)
1 | O=C(Nc1c(Cl)cncc1Cl)c1ccc(OC(F)F)c(OCC2CC2)c1 [Roflumilast (Daxas)] | 96.8% and 106% | 105% | 116% | 114% | 105% | 109% | 103% | 96%
2 | COc1cc(/C=C/C(=O)OC[C@H]2O[C@H](O[C@]3(CO)O[C@H](CO)[C@@H](O)[C@@H]3OC(=O)/C=C/c3cc(OC)c(O)c(OC)c3)[C@H](O)[C@@H](O)[C@@H]2O)cc(OC)c1O [3,6'-Disinapoyl sucrose] | 106% and 103% | 101% | 106% | 109% | 112% | 105% | 102% | 105%
3 | O=c1c2cc(O[C@@H]3O[C@H](CO)[C@@H](O)[C@H](O)[C@H]3O)c(O)cc2oc2cc(O)c([C@@H]3O[C@H](CO)[C@@H](O)[C@H](O)[C@H]3O)c(O)c12 [Neomangiferin] | 95.1% and 100% | 97% | 93.8% | 91.2% | 99.4% | 100% | 101% | 97.7%
4 | CCCCCCCCCCCCCCCC(=O)OCC(O)C1OC(=O)C(O)=C1O [L-Ascorbyl 6-palmitate] | 103% and 102% | 98.7% | 107% | 121% | 106% | 109% | 103% | 106%
5 | Cc1cc(=O)[nH]c(=S)[nH]1 [Methylthiouracil] | 99.3% and 106% | 90.5% | 96.7% | 107% | 99.9% | 103% | 95.5% | 104%
6 | CC(C)[C@H](N)C(=O)OCC(CO)OCn1cnc2c(=O)nc(N)[nH]c21 (stereo partly drawn) [Valganciclovir Hydrochloride] | 86.3% and 81.6% | 83.1% | 90.7% | 84.8% | 87.2% | 88.3% | 77% | 89.2%
7 | O=C(CCCCCCC(=O)Nc1ccccc1)NO [Vorinostat (SAHA, MK0683)] | 1.62% and 17.9% | 10.1% | 4.92% | 8.5% | 0.83% | 0.28% | 1.15% | 4.64%
8 | O=C[C@H](O)[C@@H](O)[C@H](O[C@H]1O[C@H](CO)[C@@H](O[C@H]2O[C@H](CO)[C@@H](O[C@H]3O[C@H](CO)[C@@H](O[C@H]4O[C@H](CO)[C@@H](O)[C@H](O)[C@H]4O)[C@H](O)[C@H]3O)[C@H](O)[C@H]2O)[C@H](O)[C@H]1O)[C@H](O)CO [Maltopentaose] | 101% | 103% | 97.8% | 105% | 104% | 106% | 109% | 110%
9 | CCCOc1ccc2[nH]c(NC(=O)OC)nc2c1 [Oxibendazole] | 15.3% and 34.8% | 28% | 6.59% | 7.72% | 10.9% | 3.24% | 4.68% | 8.07%
10 | COc1cc2c(Oc3ccc(NC(=O)C4(C(=O)Nc5ccc(F)cc5)CC4)cc3F)ccnc2cc1OCCCN1CCOCC1 | 0.8% and 0.64% | 0.55% | 17.8% | 12.1% | 0.21% | 0.34% | 0.22% | 1.03%
11 | Nc1ccc(-c2cccc(C(=O)Nc3cnc4nc(N5CCOCC5)oc4c3)n2)cn1 | 96.8% and 100% | 91.5% | 98.3% | 91.6% | 86% | 87.5% | 103% | 93.7%
12 | Cc1cc([C@@H](C)Nc2ccccc2C(=O)O)c2nc(N3CCOCC3)cc(=O)n2c1 | 88.7% and 86.4% | 89.2% | 66.9% | 66.3% | 49.6% | 48.3% | 49.8% | 56.1%
13 | S=c1[nH]cnc2nc[nH]c12 [Mercaptopurine (6-MP)] | 58.5% and 51.3% | 34.1% | 82.1% | 85.9% | 74.4% | 63.6% | 83.2% | 90%
14 | CCCn1/c(=N/C(=O)c2cccc(C(N)=O)c2)[nH]c2ccccc21 [Takinib] | 100% | 96.3% | 98.8% | 103% | 77.8% | 91% | 74.7% | 84.3%
15 | NC(N)=Nc1nc(CSCC/C(N)=N/S(N)(=O)=O)cs1 [Famotidine (Pepcid)] | 105% and 106% | 109% | 111% | 106% | 103% | 107% | 107% | 107%
16 | O=c1cc(CN2CCOCC2)occ1OCCCCCSc1ccnc2cc(C(F)(F)F)ccc12 | 59.9% and 65.2% | 60.1% | 49.4% | 37.7% | 58.9% | 68.5% | 27.6% | 34.3%
17 | Nc1nonc1C(=Nc1ccc(F)c(Cl)c1)NO | 97% and 107% | 101% | 92% | 97.2% | 93.8% | 100% | 98.2% | 111%
18 | COc1cc2ncnc(Sc3nnc(C)s3)c2cc1OC | 52.4% and 59.1% | 73.6% | 42% | 42.1% | 5.68% | 3.57% | 3.76% | 16.7%

Row | SMILES | cell viability (K562; SRSF2 genotype: SRSF2 P95H/wt) | cell viability (K562; SRSF2 genotype: SRSF2 wt/wt) | cell viability (MARIMO; SRSF2 genotype: SRSF2 P95H/wt) | cell viability (MARIMO; SRSF2 genotype: SRSF2 wt/wt) | cell viability (MOLM14; SRSF2 genotype: SRSF2 P95H/wt) | cell viability (MOLM14; SRSF2 genotype: SRSF2 wt/wt) | cell viability (OCI-AML2; SRSF2 genotype: P95H/wt) | cell viability (OCI-AML2; SRSF2 genotype: wt/wt)
19 | CCN1CCN(Cc2ccc(C(=O)Nc3ccc(C)c(Oc4ccc5c(c4)CC(=O)N5)c3)cc2C(F)(F)F)CC1 | 4.41% and 19.5% | 9.71% | 70.5% | 82.1% | 46.6% | 45% | 45% | 44.8%
20 | O=C(O)CC[C@H]1CC[C@@](c2cc(F)ccc2F)(S(=O)(=O)c2ccc(Cl)cc2)CC1 | 102% and 101% | 97.9% | 91.6% | 92.1% | 98.3% | 99.2% | 102% | 97%
21 | C[C@@H](O[C@H]1OCCN(Cc2nn(P(=O)(O)O)c(=O)[nH]2)[C@H]1c1ccc(F)cc1)c1cc(C(F)(F)F)cc(C(F)(F)F)c1 [Fosaprepitant dimeglumine salt] | 52.4% and 55.7% | 57% | 53.1% | 52.6% | 60.9% | 65% | 52.4% | 58%
22 | FC(F)(F)Oc1ccc(-c2ccc3nnc(C(F)(F)F)n3c2)cc1 | 91% and 96.6% | 102% | 95.7% | 97.8% | 95.2% | 112% | 89% | 94.4%
23 | O=C(/C=C/c1ccc(O)c2c1[C@H](C(=O)O[C@H](Cc1ccc(O)c(O)c1)C(=O)O)[C@@H](c1ccc(O)c(O)c1)O2)O[C@H](Cc1ccc(O)c(O)c1)C(=O)O [Salvianolic acid B] | 96.5% and 101% | 101% | 101% | 108% | 96.7% | 103% | 98.9% | 97.8%
24 | O=C(O)Cc1ccccc1Nc1c(Cl)cccc1Cl [Diclofenac Potassium] | 94.4% and 99.1% | 97.2% | 106% | 105% | 93.5% | 100% | 95.3% | 105%
25 | Cn1cncc1[C@@](N)(c1ccc(Cl)cc1)c1ccc2c(c1)c(-c1cccc(Cl)c1)cc(=O)n2C [Tipifarnib (Zarnestra)] | 24.9% and 31.7% | 34.7% | 34.5% | 32.9% | 29.9% | 20.2% | 19.9% | 26%
26 | CNCc1cc(-c2ccccc2F)n(S(=O)(=O)c2cccnc2)c1 [Vonoprazan Fumarate (TAK-438)] | 94.5% and 98% | 94.2% | 85.5% | 89.8% | 93% | 91.3% | 97.1% | 85.7%
27 | CCOC(=O)[C@H](CCc1ccccc1)N[C@@H](C)C(=O)N1Cc2cc(OC)c(OC)cc2C[C@H]1C(=O)O [Moexipril HCl] | 93.9% and 103% | 104% | 110% | 105% | 106% | 109% | 104% | 95.9%
28 | O=C1NC(=O)C(=Cc2ccc(-c3ccc(F)cc3)o2)S1 (stereo in doubt) | 102% and 101% | 97.1% | 93.1% | 92.5% | 113% | 108% | 94.6% | 95.8%
29 | CN(C)CCOC(c1ccccc1)c1ccccc1 [Diphenhydramine HCl (Benadryl)] | 91.2% and 88.2% | 85.9% | 76.8% | 91.7% | 88.3% | 85.8% | 87.8% | 92.3%
30 | C=CC(=O)N1CC/C(=C\c2ccc(F)c([N+](=O)[O-])c2)C(=O)/C(=C/c2ccc(F)c([N+](=O)[O-])c2)C1 | 2.41% and 0.35% | 0.44% | 0.25% | 0.39% | 0.29% | 0.29% | 0.26% | 0.35%
31 | C=C1C[C@@]23CC[C@H]4[C@@](C)(CCC[C@@]4(C)C(=O)O[C@@H]4O[C@H](CO)[C@@H](O)[C@H](O)[C@H]4O)[C@@H]2CC[C@]1(O[C@@H]1O[C@H](CO)[C@@H](O)[C@H](O)[C@H]1O)C3 [Rubusoside] | 100% and 97.7% | 101% | 110% | 104% | 104% | 103% | 104% | 114%
32 | Nc1ccc(S(=O)(=O)Nc2nccs2)cc1 [Sulfathiazole] | 104% and 98.6% | 95.4% | 95.8% | 107% | 103% | 102% | 96% | 105%
33 | CCCCCC(=O)O[C@]1(C(C)=O)CC[C@H]2[C@@H]3CCC4=CC(=O)CC[C@]4(C)[C@H]3CC[C@@]21C [Hydroxyprogesterone caproate] | 40.1% and 34.4% | 39.2% | 29.2% | 24.9% | 38.5% | 21% | 28.8% | 23.7%
34 | COc1ccc2c(Oc3ccc(NC(=O)c4c(C)n(CC(C)(C)O)n(-c5ccccc5)c4=O)nc3)ccnc2c1 | 46% and 69.9% | 50% | 84.8% | 97.3% | 11% | 10.7% | 27.8% | 35.9%
35 | COc1ccc(-c2cc3c(C)nc(N)nc3n([C@H]3CC[C@H](OCCO)CC3)c2=O)cn1 | 40.2% and 40.4% | 39.5% | 32.4% | 27.5% | 22.9% | 23.3% | 1.55% | 8.86%
36 | O=C(Nc1cc2cc[nH]c2cn1)c1ccccc1 | 45.9% and 44.5% | 43% | 43.3% | 45.8% | 49.3% | 51.1% | 38.6% | 39.3%
